# ChEMBL document CHEMBL3988442, “University of Dundee, Small-Polar-MMV Screening Library” (2021)
# Hit rate of the full screen: of about 53,000 compounds, about 900 (1.7%) showed an effect of 50% or more. Shown is part of a subset that was picked to be rich in strong results.
# Tested on: Mycobacterium tuberculosis
# Assay: Cornell - Phenotypic assay to identify agents that inhibit growth of Mycobacterium tuberculosis
# Format: functional
# Parameters: scale not given: direction of the effect not stated beside the values
# Conditions: 10 mM as filed; unlikely as a test dose
row,SMILES,Percent Effect [%]
1,CCN(Cc1cccc(Cl)c1)Cc1ncc(C(C)(C)C)o1,0.2424
2,Cc1ccc(S(=O)(=O)Nc2c(C)nc(N3CCCC3)nc2C)cc1,52.33
3,COCc1cc(N(C)Cc2c(C)nn(C)c2C)n2nccc2n1,-21.67
4,c1ccc(-c2cccc(N3CCC(NCCc4cscn4)CC3)c2)cc1,93.63
5,O=C(NCCc1ccccc1)NCCN1CCC(c2cccs2)CC1,45.08
6,COc1cc(CNCc2c(C)nn(C)c2N(C)C)ccc1C,13.2
7,CC(C)c1nnc(CN(C)Cc2ccccc2-c2ccccc2)o1,60.67
8,Cc1nc(CNc2nc3c(s2)c(C)nn3C)cs1,88.41
9,CCC(CO)NC(=O)Nc1ccc(OCC(F)(F)F)c(C)c1 (configuration not stated),-5.78
10,Cc1nc(N2CCCC2)nc2c1CCN(Cc1nccn1C)CC2.O=C(O)C(F)(F)F,0.1901
11,CNC(=O)c1cccc(CC2COCCN(Cc3ccc(C)o3)C2)n1 (configuration not stated),0.6767
12,CN1C(=O)C2(CC(=O)Nc3[nH]ncc32)c2ccc(F)cc21 (configuration not stated),10.37
13,CCc1cc(N(C)Cc2cc[nH]n2)n2nc(C)c(C)c2n1,4.829
14,CSCC[C@H](NC(=O)Cn1ccc2c(Br)cccc21)C(=O)O,5.043
15,CN(C)c1nc2n(c(=O)n1)CCN2C(=O)Nc1ccc(Cl)c(Cl)c1,104.9
16,O=C(c1cnco1)N1CCC(Cc2ccc3ncccc3c2)CC1,9.774
17,Cc1ccc(OCC(=O)Nc2cc(C(=O)O)cc(S(C)(=O)=O)c2)cc1C,18.88
18,CC(C)NC(=O)C(C)NC(=O)N1CCN(c2ccc(Cl)cc2)CC1 (configuration not stated),-27.07
19,CCS(=O)(=O)N1CCC2(CC1)CN(CC1CCOC1)c1ccccc12.O=C(O)C(F)(F)F (configuration not stated),-6.416
20,COc1ccncc1NCc1cscn1,26.83
21,Cc1nc(CCNC(=O)NCc2cccc(N(C)C)n2)cs1,-57.29
22,CCc1nnc(Nc2cc(C)nc(C3CN(C(=O)C(C)C)CCO3)c2)s1 (configuration not stated),1.783
23,COCc1ncn(Cc2nc(-c3ccc(OC)cc3F)oc2C)n1,-34.66

row,SMILES,Percent Effect [%]
1,CC(C)CN1C[C@H]2CCN(C(=O)NC3CCCC3)CC[C@H]2S1(=O)=O,15.88
2,CC(=O)N1CCC2(CCN(S(=O)(=O)c3ccccc3)CC2)C1,-13.67
3,COC(=O)N1CCC(CNC(=O)C2CCN(S(C)(=O)=O)CC2)CC1,-2.459
4,CCCc1cc(=O)[nH]c(SCc2ccccn2)n1,-4.123
5,CN(Cc1cccc(F)c1)Cc1nc2c(cnn2C)c(=O)[nH]1,-23.35
6,Cc1c(-c2cc(C(F)(F)F)nc(N3CCC(N)CC3)n2)cnn1C,2.397
7,CC(Cn1ccnc1)NCc1csc2c1CCCC2 (configuration not stated),52.3
8,Cn1cc(-c2c(C#N)c(N)nc3c2CCc2[nH]ccc2-3)cc1C#N,1.934
9,CC(=O)N1CCOC(Cc2cccc(C(F)(F)F)c2)C1 (configuration not stated),25.26
10,CCN1Cc2cc(OC)ccc2N(CC(C)(C)O)CCC1=O,-17.4
11,COC1COC2(CCN(Cc3ccc4ccccc4n3)CC2)C1.O=C(O)C(F)(F)F.O=C(O)C(F)(F)F (configuration not stated),14.78
12,CN(C)C(=O)CN1C(=O)CCC12CCN(Cc1ccc(F)cc1)CC2.O=C(O)C(F)(F)F,13.62
13,COCCN1CCC(NCc2c(C(C)C)nn(C)c2N(C)C)CC1,39.85
14,CN(C)C(CNC(=O)c1nc(N2CCCC2)ncc1Cl)c1ccco1 (configuration not stated),22.7
15,CCC(CO)NCc1ccc(-c2ccc(F)c(Cl)c2)o1.Cl (configuration not stated),48.48
16,O=C(c1c(F)cccc1F)N1CCC[C@@H]1Cn1c(=O)oc2ccccc21,34.56
17,CCC(NC(=O)Nc1ccc(OC)c(C)c1)c1ccncc1 (configuration not stated),89.35
18,Br.COc1ccc(OCCc2cc(C3CCN(CC(C)C)C3)n[nH]2)cc1 (configuration not stated),44.88
19,Fc1cccc(N2C[C@H]3CCN(c4cccnc4)C[C@H]3C2)c1.O=C(O)C(F)(F)F,50.35
20,Cc1cc(OCC(=O)NC(C)c2ccc(N3CCOCC3)cc2)no1 (configuration not stated),4.093
21,Cc1cnn(CC2CCCN2Cc2noc(-c3ccccc3)n2)c1 (configuration not stated),10.45
22,COc1cccc(N2CCN(CC(O)c3cc(C)ccc3C)CC2)c1 (configuration not stated),-17.91
23,CC(C)CC(C)NC1CCN(c2cccc(-c3cscn3)c2)CC1 (configuration not stated),2.317

row,SMILES,Percent Effect [%]
1,Cc1ccc(S(=O)(=O)Nc2ccc(-n3cccc3C(=O)O)c(C)c2)s1,77.19
2,COCCN1C(=O)C2(CCC(C(=O)Nc3cccc(C)c3)CC2)N=C1C (configuration not stated),23.11
3,COc1ccc(CN(C)C(=O)CCC(=O)c2cccs2)c(OC)c1OC,32.22
4,Cn1nc(-c2cccc(Cl)c2)c(Br)c1C(=O)O,24.18
5,CCOc1ccc(Cc2c(O)nc(SC)n(-c3ccccc3)c2=O)cc1,8.957
6,CCc1nnc(CS(=O)(=O)c2ccc(C)c(C)c2)n1C,-14.67
7,CCOc1ccc(NC(=O)N2CCC(n3cncn3)CC2)cc1Cl,-30.56
8,CCC(Nc1ccc(CCN2CCOCC2)cc1)C(N)=O (configuration not stated),-19.51
9,Cc1nc(CNCc2cccc(OC34CCCN(CC3)C4)c2)n[nH]1 (configuration not stated),22.09
10,CSCC(=O)Nc1nccn1Cc1ccc(Br)cc1,106.3
11,COCCN1CCC(CNC(=O)C2(c3ccc(Br)cc3)CCCC2)C1 (configuration not stated),15.91
12,COC[C@@H]1CCC[C@]12CN(CCc1ccccc1)CCO2.O=C(O)C(F)(F)F,-4.553
13,COc1ccc2c(c1)OCC(Cc1ccc(C)nc1N)C2 (configuration not stated),9.156
14,CN1CCN(c2nsc(-c3ccccc3)c2C#N)CC1,72.37
15,COc1cccc(-c2cc(C(=O)N3N=C(C)CC3(O)C(F)F)[nH]n2)c1 (configuration not stated),21.19
16,Cc1cc(-c2cnc(NCc3ccc4c(c3)OCO4)nc2C(C)C)on1,24.22
17,Cc1cc2c(cc1Cl)C=CC1(CCN(CC(=O)N3CCCC3)CC1)O2,63.41
18,COc1cccc2ccc(N3CCC(O)(C(=O)O)CC3)nc12,-24.68
19,CNc1oc(-c2ccc(OC)c(S(=O)(=O)N3CCCC3)c2)nc1C#N,17.45
20,Fc1cnc(N2CCOC3(CCN(Cc4ccsc4)CC3)C2)nc1.O=C(O)C(F)(F)F.O=C(O)C(F)(F)F,103.8
21,COCCN1CCN(Cc2nc(-c3ccoc3)no2)CC1,-27.89
